Structures are written as SMILES. Results filed as inconclusive are left out. Active and inactive are the calls of the source. Calls follow the shape of the dose curve; as a rule, active = well fitted inhibition curve with a large enough effect; inconclusive = small, poorly fitted or top-dose-only effect; inactive = flat fitted curve, though single readings scatter.

Lysine-specific demethylase 5B (Homo sapiens), sequence (Q9UGL1 whole entry, looked up): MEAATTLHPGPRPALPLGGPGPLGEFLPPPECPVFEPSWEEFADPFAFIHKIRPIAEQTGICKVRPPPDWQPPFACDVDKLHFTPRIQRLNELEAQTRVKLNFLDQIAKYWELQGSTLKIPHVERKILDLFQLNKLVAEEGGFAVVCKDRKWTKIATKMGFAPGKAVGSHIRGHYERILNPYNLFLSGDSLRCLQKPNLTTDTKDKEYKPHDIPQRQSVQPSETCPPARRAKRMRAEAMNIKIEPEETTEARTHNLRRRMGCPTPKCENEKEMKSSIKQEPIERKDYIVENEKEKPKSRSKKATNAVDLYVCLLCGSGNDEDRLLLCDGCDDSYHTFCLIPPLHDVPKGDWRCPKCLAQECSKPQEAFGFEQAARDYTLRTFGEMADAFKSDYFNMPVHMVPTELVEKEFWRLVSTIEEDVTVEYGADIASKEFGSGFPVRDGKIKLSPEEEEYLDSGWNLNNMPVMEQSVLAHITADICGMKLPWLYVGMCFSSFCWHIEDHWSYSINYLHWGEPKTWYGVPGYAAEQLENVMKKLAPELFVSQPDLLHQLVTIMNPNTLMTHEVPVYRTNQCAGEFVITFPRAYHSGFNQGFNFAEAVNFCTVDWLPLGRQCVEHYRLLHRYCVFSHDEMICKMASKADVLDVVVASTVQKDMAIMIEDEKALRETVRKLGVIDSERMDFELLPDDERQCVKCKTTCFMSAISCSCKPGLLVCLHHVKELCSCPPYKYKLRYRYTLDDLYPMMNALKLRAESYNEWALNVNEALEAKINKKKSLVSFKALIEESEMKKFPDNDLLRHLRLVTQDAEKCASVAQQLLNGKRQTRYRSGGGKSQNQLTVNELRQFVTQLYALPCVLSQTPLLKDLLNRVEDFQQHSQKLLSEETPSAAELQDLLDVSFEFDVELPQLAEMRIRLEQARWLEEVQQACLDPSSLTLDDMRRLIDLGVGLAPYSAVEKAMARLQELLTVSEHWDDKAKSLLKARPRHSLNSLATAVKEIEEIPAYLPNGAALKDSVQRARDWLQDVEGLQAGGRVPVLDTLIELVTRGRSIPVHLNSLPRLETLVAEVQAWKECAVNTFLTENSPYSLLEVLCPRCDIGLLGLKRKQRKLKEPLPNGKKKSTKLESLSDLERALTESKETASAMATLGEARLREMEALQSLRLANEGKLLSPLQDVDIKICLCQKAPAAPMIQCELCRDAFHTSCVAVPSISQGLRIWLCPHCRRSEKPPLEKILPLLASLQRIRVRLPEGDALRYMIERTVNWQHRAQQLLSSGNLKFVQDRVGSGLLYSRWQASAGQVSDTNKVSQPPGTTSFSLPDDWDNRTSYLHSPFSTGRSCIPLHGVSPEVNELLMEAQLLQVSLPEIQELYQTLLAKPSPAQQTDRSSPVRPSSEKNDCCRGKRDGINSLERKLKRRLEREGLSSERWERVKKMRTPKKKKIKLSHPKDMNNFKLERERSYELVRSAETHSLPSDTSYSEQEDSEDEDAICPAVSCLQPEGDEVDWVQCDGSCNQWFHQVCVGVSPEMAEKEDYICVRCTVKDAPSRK

In this assay the target is Lysine-specific demethylase 5B (Homo sapiens) (UniProt Q9UGL1). As to the kind of experiment: Optimization screen for KDM5B Histone Demethylases FDH coupled qHTS against the LOPAC library (AID 1347166). To be noted: KDM5B demethylation, FDH-coupled NADH fluorescence (FDH is formaldehyde dehydrogenase); series mostly up to 57.5 µM. Summed up:
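KDM5BDeltaAP (200nM final) in 50mM HEPES pH 7.5, 0.01% Tween-20 was preincubated with compound for 10 min at room temperature. A substrate mix of 12.5uM H3K4Me3, 25uM a-ketoglutarate, ascorbate, Fe2+, NAD+ and formaldehyde dehydrogenase was then added. NADH fluorescence (340/450 nm) was read initially and after 30 min.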
In general terms: qHTS replaces the single test concentration by a dilution series.
Turning to `c1ccc(-c2ccccn2)nc1`, the compound was called inactive.

Take `C=CC(N)CCC(=O)O` (configuration not stated): the result was inactive. As for `C[N+](C)(C)CC(=O)[O-]`, the result was inactive.

`CN(C)CCCO[C@@H]1[C@H]2OC(C)(C)O[C@H]2O[C@@H]1[C@H](O)CO`: the call was inactive. As for `C[N+]1(C)CCC(OC(=O)C(c2ccccc2)c2ccccc2)CC1`, the entry is “inactive”; as for `CC(C)NCC(O)COc1cccc2ccccc12` (configuration not stated), “inactive”; as for `O=C(Nc1ccccc1)c1cc([N+](=O)[O-])ccc1Cl`, “inactive”. On to `NCCCCCCCCCCN`, for which the outcome was inactive. For `CSc1nc(N)c2ncn([C@@H]3O[C@H](COP(=O)(O)OP(=O)(O)OP(=O)(O)O)[C@@H](O)[C@H]3O)c2n1`, the compound was called inactive. As for `CC(C)CC(NP(=O)(O)O[C@@H]1O[C@@H](C)[C@H](O)[C@@H](O)[C@H]1O)C(=O)NC(Cc1c[nH]c2ccccc12)C(=O)O` (some centres not stated), the entry is “inactive”; as for `CC(C)ON([C@@H](C(=O)NO)C(C)C)S(=O)(=O)c1ccc(-c2ccccc2)cc1`, “inactive”; as for `CCCCCCCCCCCCCCCCCC(=O)OC(CC(=O)O)C[N+](C)(C)C` (configuration not stated), “inactive”.

As to `Clc1ccc(N2CCN(Cc3c[nH]c4ncccc34)CC2)cc1`, the result was inactive.

In the case of `O=S(=O)(c1cccc2c(I)cccc12)N1CCCNCC1`, the result was inactive. As for `C[C@@H](CN1CCC(Cc2ccccc2)CC1)[C@@H](O)c1ccc(O)cc1`, the entry is “inactive”; as for `Brc1c(Br)c(Br)c2n[nH]nc2c1Br`, “inactive”; as for `COc1ccc(NC(=O)/C=C/c2ccc(Cl)cc2)cc1`, “inactive”. Turning to `NC(N)=NC(=O)c1nc(Cl)c(N2CCCCCC2)nc1N`, the call was inactive. On to `O=C1/C(=C/c2ccsc2)CC/C1=C\c1cccs1`, for which the compound was called inactive.

In the case of `Nc1nc(Cl)nc2c1ncn2[C@@H]1O[C@H](COP(=O)(O)OP(=O)(O)OP(=O)(O)O)[C@@H](O)[C@H]1O`, the result was inactive. Turning to `CN(C)C(N)=NCCC[C@H](N)C(=O)O`, the compound was called inactive. As for `CN1CCc2cc(NC(=O)Nc3cccnc3)ccc21`, the entry is “inactive”; as for `O=c1[nH]c2cc(C(F)(F)F)ccc2n1-c1cc(C(F)(F)F)ccc1O`, “inactive”; as for `CN1CCC[C@H]1c1cccnc1`, “inactive”. Then `O=C(/C=C/c1ccc(O)c(O)c1)OCCc1ccccc1`, with “inactive”. Then `CN(C)c1ccc(/C=C2\C(=O)Nc3ccccc32)cc1`, with “inactive”; and `O=C(O)CC[C@@H](C(=O)O)N1C(=O)c2ccccc2C1=O`, with “inactive”; and `c1cnc2c(c1)ccc1cccnc12`, with “inactive”.

`O=c1[nH]c2cc([N+](=O)[O-])c([N+](=O)[O-])cc2[nH]c1=O`: the call was inactive. As for `Ic1ccc(N2CCN(Cc3c[nH]c4ncccc34)CC2)cc1`, the entry is “inactive”; as for `CCN1/C(=C/C(C)=O)Sc2ccc(OC)cc21`, “inactive”. As for `O=C(c1ccc(OCCCc2cnc[nH]2)cc1)C1CC1`, the entry is “inactive”; as for `N[C@@H](CC(=O)O)C(=O)O`, “inactive”; as for `O=[N+]([O-])c1ccc(CSc2ncnc3c2ncn3[C@@H]2O[C@H](CO)[C@@H](O)[C@H]2O)cc1`, “inactive”.

`O=C(O)/C=C/C(O)c1ccc(Cl)cc1` (configuration not stated): the compound was called inactive.

Consider `CNCC[C@H](Oc1ccc(C(F)(F)F)cc1)c1ccccc1`, for which the compound was called inactive. As for `Cc1cc(NC(=O)Nc2ccc3c(ccn3C)c2)sn1`, the entry is “inactive”.

Values taken from PubChem BioAssay (NCATS).
